These results are taken from PubChem BioAssay (NCI).

Molecules are shown by their SMILES. This is part of a sample that, as a whole, favours compounds with a hit. Of some 79,000 tested, about 15% had one in any assay. Unmarked numbers belong to inactive results. Active and inactive are the calls of the source. Rule as the data show it: active = growth inhibition above about 70%; inactive = the rest.

A short description of this assay: NCI Yeast Anticancer Drug Screen. Data for the mgt1 strain (AID 153). As to conditions: S. cerevisiae mgt1 mutant growth inhibition, hits give high values. The method, then:
Growth inhibition of yeast strains with defined genetic alterations is measured as a screen for potential anti-cancer activity. Selected strains with alterations in DNA damage repair or cell cycle control were exposed to compounds and growth inhibition was measured relative to vehicle treated controls. The strain used in this assay is mgt1

In the case of `Oc1c(Br)cc(Br)cc1Br`, the growth inhibition was 12% (at 1.2 µM); 1% (at 3.7 µM); 24% (at 11.0 µM); 52% (at 33.0 µM); 82% (active) (at 100.0 µM).

`CC1CC(Br)C(=O)O1` (stereo not given): the growth inhibition is -52% (at 1.2 µM); -49% (at 3.7 µM); -24% (at 11.0 µM); 69% (at 33.0 µM); 86% (active) (at 100.0 µM).

For `CC(Cc1ccccc1)N(C)Cc1nc(C2CCC([N+](=O)[O-])O2)no1` (stereo not given), the growth inhibition (at 1.2 µM) was 1%; the growth inhibition (at 3.7 µM) was -1%; the growth inhibition (at 11.0 µM) is 13%; the growth inhibition (at 33.0 µM) is 25%; the growth inhibition (at 100.0 µM) was 49%.

On to `NNc1ccccc1Cl`, for which the growth inhibition reads like this: (at 1.2 µM) 25%; (at 3.7 µM) 42%; (at 11.0 µM) 79% (active); (at 33.0 µM) 96% (active); (at 100.0 µM) 96% (active).

Take `Cc1ccc2nc3sc(=O)sc3nc2c1`: the growth inhibition (at 1.2 µM) was 22%; the growth inhibition (at 3.7 µM) is 40%; the growth inhibition (at 11.0 µM) was 96% (active); the growth inhibition (at 33.0 µM) is 98% (active); the growth inhibition (at 100.0 µM) was 98% (active).

For the compound `Cc1ccc2c(c1)C1(C)c3cc(C)ccc3SP1S2` (stereo not given), the growth inhibition (at 1.2 µM) was 10%; the growth inhibition (at 3.7 µM) was 3%; the growth inhibition (at 11.0 µM) is 9%; the growth inhibition (at 33.0 µM) was 37%; the growth inhibition (at 100.0 µM) is 43%.

Take `C[CH2][Sn]1([CH2]C)[O]C2C(O)OC(CO)C(O)C2[O]1` (stereo not given): the growth inhibition runs as follows: (at 1.2 µM) -19%; (at 3.7 µM) -21%; (at 11.0 µM) -3%; (at 33.0 µM) 2%; (at 100.0 µM) 69%.

For the compound `CCS(=O)(=O)[O][Sn]([CH2]C)([CH2]C)[O]S(=O)(=O)CC`, the growth inhibition (at 1.2 µM) was -3%; the growth inhibition (at 3.7 µM) was -1%; the growth inhibition (at 11.0 µM) is 1%; the growth inhibition (at 33.0 µM) is 18%; the growth inhibition (at 100.0 µM) was 61%.
